# Results: PubChem BioAssay AID651820 (National Center for Advancing Translational Sciences (NCATS), 2012)
# The campaign covered roughly 340,000 compounds. About 12,000 (3.5%) were called active. Another 18% or so got no clear call; they are omitted. The full list was thinned out, with actives kept by preference. Values without a mark were called inactive. Calls follow the shape of the dose curve; as a rule, active = well fitted inhibition curve with a large enough effect; inconclusive = small, poorly fitted or top-dose-only effect, or another doubt; inactive = no such curve, though single readings can be large or run the other way.
# Assay: qHTS Assay for Inhibitors of Hepatitis C Virus (HCV)
# Settings: Huh7.5.1 HCVcc-Cre infection, luciferase reporter, 44 h; series mostly up to 41.8 µM; activity change, negative = inhibition: at the top concentration
# In short: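 Infectious HCVcc-Cre (~0.5 moi) was added to cells just after compound, with cells seeded 4 h earlier at 1,000 per well. Luciferase activity after 44 h culture reported infection; substrate was incubated 15 min at room temperature before reading.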
# % is scaled to controls: 0 for no effect and ±100 for the full control effect; potency is read from the fitted curve at half-maximal effect.
Structure (SMILES),"activity change, negative = inhibition",Potency
S=C(Nc1cccc(Cl)c1)Nc1ccc2cn[nH]c2c1,12.4%,–
CN(C)CCCCCN(C)Cc1cc2ccccc2o1,–,3.16 µM (active)
CCCOC(=O)Nc1sc2c(c1C(=O)OCC)CCC2,–,10 µM (active)
CN(c1ccc(C(=O)N2CCc3ccccc3C2)cc1)S(C)(=O)=O,-3.55%,–
CCCC(=O)NC(C)C(c1cccs1)N1CCN(c2ccccc2)CC1 (centres undefined),-14.3%,–
O=C(O)Cc1ccc(NC(=O)Nc2cccc3ccccc23)cc1,6.08%,–
COc1ccc(C(C(=O)NC2CCCCC2)N(C(=O)c2snc(C(N)=O)c2N)c2ccccc2OC)cc1 (centres undefined),0.443%,–
O=C(COC(=O)Cc1c[nH]c2ccccc12)NCCc1ccccc1,3.54%,–
CN(O)C(=S)c1ccccc1,-10.2%,–
CN(C)CCn1c2c(c(SCC(=O)Nc3ccccc3C(F)(F)F)nc1=O)CCCC2,8.07%,–
CC(CCN1CCN=C1N(C)C)c1ccccc1 (centres undefined),-8.02%,–
O=S(=O)(Nc1cc(Cl)ccc1N1CCOCC1)c1ccccc1Cl,-5.1%,–
CC1(C)C/C(=N/Nc2ccc([N+](=O)[O-])cc2[N+](=O)[O-])C(C)(C)O1,-10.5%,–
COc1ccc(S(=O)(=O)N2CCN(CC(=O)N3CCOCC3)CC2)cc1OC,1.25%,–
CC(C)N(C(=O)CSc1nnc(NC2CC2)s1)c1ccccc1,10.8%,–
COc1ccc(C(=NN)c2ccc(OC)cc2)cc1,1.54%,–
CNC(=O)N1c2ccccc2C=Cc2ccccc21,2.06%,–
Cc1csc(NC(=S)Nc2cccc(Cl)c2)n1,–,12.6 µM (active)
N=c1n(CCc2ccccc2)c2ccccc2n1Cc1ccccc1F,–,12.6 µM (active)
O=C(COC(=O)COc1ccccc1F)Nc1cccc(S(=O)(=O)N2CCCCC2)c1,2.99%,–
C[C@H](O)[C@@H]1C(=O)N2CCc3ccc(N4CCOCC4)cc3[C@@H]2C[C@@H]1N(C)C(=O)C(C)(C)C,-22.9% [at 8.37 µM],–
Cc1ccsc1C(=O)NNC(=O)COc1ccc(Br)cc1,19.3%,–
C=CCCC(=O)Nc1nc(C)c(-c2csc(Nc3ccc(Cl)cc3)n2)s1,–,11.2 µM (active)
CC(=O)N1c2ccc(S(=O)(=O)N3CCC(C(=O)NC4CCCCC4C)CC3)cc2CC1C (centres undefined),0.0955%,–
O=C(Nc1ccn(CCCNCc2ccc3[nH]ccc3c2)c(=O)n1)OCc1ccccc1,5.42%,–

Structure (SMILES),"activity change, negative = inhibition",Potency
CCCNC(=O)c1ccc(Cl)c(Cl)c1,-15.3%,–
CC(C)N(C(=O)CN1CCN(S(=O)(=O)c2ccc(Br)s2)CC1)C(C)C,8.62%,–
Cc1c(Cl)c([N+](=O)[O-])nn1Cc1ccc(C(=O)N/N=C\c2cc(Cl)ccc2O)o1,–,12.6 µM (active)
COc1ccc2nc(Nc3nc4ccc(NC(C)=O)cc4s3)sc2c1,–,12.6 µM (active)
O=C1c2ccccc2C(=O)N1CCC#Cc1ccc2cc(C3(O)CCCCC3)oc(=O)c2c1,-24.6%,–
Cc1ccc(NC(=O)C/C(N)=N/O)cc1Cl,-10.7%,–
COc1c(C)c2c(c(O)c1C/C=C(\C)CCC(=O)O)C(=O)OC2,–,2 µM (active)
COc1ccc(OCc2cccc(C(=O)N3CCCC3)c2)cc1,-19.1%,–
Cc1csc(SCC(=O)Nc2sccc2C#N)n1,-12.8%,–
O=C(COC(=O)Cc1ccc([N+](=O)[O-])cc1)NC1CCCCCC1,23.3%,–
COc1cc(C2C(C(=O)c3cccs3)=C(O)C(=O)N2CCN2CCOCC2)ccc1OCCC(C)C (centres undefined),3.65%,–
O=C(COC(=O)c1cc[n+]([O-])cc1)Nc1ccc(Cl)c(C(F)(F)F)c1,0.896%,–
O=C1NC(c2ccccc2)Cc2ccncc21 (centres undefined),-5.27%,–
COc1ccc(OCCCON2C(=O)c3ccccc3C2=O)cc1,5.92%,–
CCOC(=O)c1cc(-c2ccccc2C)n(Cc2cc(C)no2)n1,-15.8%,–
Cc1nc(N)sc1-c1ccccc1,-10.6%,–
Cc1cc(C)c[n+](-c2nc3ccccc3nc2[N-]S(=O)(=O)c2cccs2)c1,0.641%,–
CCCN(CC(=O)Nc1ccccc1C)C(=O)c1ccc(OCC(=O)N2CCOCC2)c(OCC)c1,-8.77%,–
CCOc1cc2[nH]c(=S)n(Cc3ccc(C(=O)N4CCN(C)CC4)cc3)c(=O)c2cc1OCC,–,12.6 µM (active)
CC(C)(C)c1cc(C(=O)N/N=C/c2ccc([N+](=O)[O-])s2)n[nH]1,–,25.1 µM (active)
COc1cccc2sc(N(CCCN(C)C)C(=O)C(c3ccccc3)c3ccccc3)nc12,–,12.6 µM (active)
Cc1ccc(OCC(=O)Oc2ccccc2[N+](=O)[O-])cc1,30.2%,–
Cc1ccccc1Nc1nc(N)nc(COC(=O)CCC(=O)c2ccc(F)cc2)n1,9.47%,–
Fc1ccc2[nH]c3c(N4CCN(Cc5ccc6c(c5)OCO6)CC4)ncnc3c2c1,–,2.51 µM (active)
CCOc1ccc(NC(=O)Nc2cc(C)on2)cc1,0.646%,–

Structure (SMILES),"activity change, negative = inhibition",Potency
CCN(CC)CCCNC(=O)Cn1cnc2sc(C)c(S(=O)(=O)N3CCN(c4ncccn4)CC3)c2c1=O,-1.55%,–
CCCOc1ccc(-c2nc(N)n[nH]2)cc1,9.2%,–
C/C(=N\NC(=O)c1ccccc1F)c1ccccn1,–,11.2 µM (active)
COc1cc2c(cc1OC)C(c1ccc(C)o1)CC(=O)N2 (centres undefined),-1.02%,–
N#C/C(=C(/O)Cc1cccc2ccccc12)c1nc2ccccc2s1,13.7%,–
CC(=O)Cn1cnc2c(cnn2-c2ccccc2)c1=O,-0.203%,–
CCN(CC)CCNC(=O)c1sc2ncn(CC(=O)Nc3ccc(C)c(Cl)c3)c(=O)c2c1C,–,8.91 µM (active)
CCCCC(C(=O)OCC(=O)c1ccc(OC)cc1)N1C(=O)c2ccccc2C1=O (centres undefined),-29.6%,–
COc1ccc(C)cc1NC(=O)CN1c2cccc3cccc(c23)S1(=O)=O,-27%,–
CC(C)Cn1c(SCC(=O)Nc2ccc(Cl)cc2F)nc(O)cc1=O,30.9%,–
CCN1CC(CN(C)Cc2nc(-c3ccc(Cl)cc3)no2)CC1=O (centres undefined),–,11.2 µM (active)
CC(C)c1cc(N=O)cc(C(C)C)c1O,15%,–
NC(=O)c1ccsc1NC(=O)COC(=O)COc1ccc(C=O)cc1,-1.1%,–
CCOC(=O)/C(=N\Nc1ccccc1[N+](=O)[O-])c1csc(Nc2ccccc2)n1,–,5.01 µM (active)
CCOC(=O)C1=C(c2ccccc2)NC(=O)NC1c1cc(OC)c(OC)cc1OC (centres undefined),20.3%,–
COc1cc2cc(C(=O)N/N=C/c3cccc(OC)c3OC)[nH]c2cc1OC,-14.6%,–
CC(Oc1ccc2c(-c3ccccc3)cc(=O)oc2c1)C(=O)NC(Cc1c[nH]c2ccccc12)C(=O)O (centres undefined),-1.82%,–
CN(CC(=O)Nc1ccc(F)c(F)c1F)C(=O)C1CC(=O)N(C2CCCC2)C1 (centres undefined),8.33%,–
Cc1ccc(S(=O)(=O)Nc2nc(CN3CCOCC3)nc3sc(C)c(C)c23)cc1,14.3%,–
Cc1noc(C)c1NC(=O)Nc1ccc2c(c1)C(=O)N([C@H](C)CO)C[C@H](C)[C@@H](CN(C)S(=O)(=O)c1cn(C)cn1)O2,12.7%,–
CN(c1cccc(NC(=O)c2ccc(CN3CCc4ccccc4C3)cc2)c1)S(C)(=O)=O,–,11.2 µM (active)
O=c1[nH]c(N2CCN(Cc3ccc4c(c3)OCO4)CC2)nc2c1CCCC2,2.31%,–
CCn1nc(C(=O)NNS(=O)(=O)c2cc(/C=C/C(=O)O)cc(OC)c2OC)c2ccccc2c1=O,-16.4%,–
Cc1ccsc1C(=O)NC1CCCCC1C (centres undefined),4.79%,–
CC1CCCC(C)N1C(=O)COC(=O)COc1ccccc1C#N (centres undefined),0.641%,–

Structure (SMILES),"activity change, negative = inhibition",Potency
CC(C)(c1ccccc1)c1ccc(OCCN)cc1,-16.6%,–
O=C1c2ccccc2C(=O)C1C(=O)C1CC1,0.357%,–
CCOC(=O)c1ccc(NC(=O)Cn2nnc(-c3ccc(C)cc3)n2)cc1,-24.7%,–
Cn1nnnc1SCC(=O)Nc1cccc(S(=O)(=O)N2CCCCC2)c1,8.59%,–
C=CC[n+]1c(-c2ccc(C)cc2)csc1NNC(=O)Nc1ccccc1,–,5.62 µM (active)
CCOC(=O)c1c(NC(=S)Nc2ccccc2C)sc2c1CCC2,-26.7%,–
CC1(c2ccc(Cl)cc2Cl)NC(=O)N(CC(=O)Nc2cccnc2Cl)C1=O (centres undefined),0.453%,–
Cc1cc(Nc2ccccc2)n(CCC#N)n1,4.32%,–
Cc1cc(C)n2nc(C(=O)OC(C)C(=O)c3cc(C)c(C)cc3C)nc2n1 (centres undefined),3.37%,–
COc1ccccc1CNS(=O)(=O)c1cc2c3c(c1)CCC(=O)N3CCC2,-27.5%,–
CN(C(=O)c1cccc(NC(=O)Cc2ccc(NC(=O)C3CCCN(C(=O)C4CC4)C3)cc2)c1)C1CC1 (centres undefined),0.531%,–
CC(c1nnc(SCC(=O)Nc2sccc2C#N)n1-c1ccc(Cl)cc1)N(C)C (centres undefined),–,22.4 µM (active)
COCCOC(=O)c1[nH]c2c(c1C)C(=O)CC(c1ccc(OC)cc1)C2 (centres undefined),-18.2%,–
C/C(CC(=O)Nc1ccc(N(C)C)cc1)=N\NC(=O)c1ccccc1F,1.05%,–
COC(=O)[C@H](C)NC(=O)Nc1ccc(OC(F)(F)F)cc1,8.34%,–
COc1ccccc1N1CCN(C(=O)c2ccc(S(=O)(=O)N3CCCCC3)cc2)CC1,0.986%,–
Cc1cccc(C)c1OCC(O)CN1CCCCC1 (centres undefined),-1.28%,–
COc1ccc(OCCCC(=O)OC(C)C(=O)Nc2ccccc2[N+](=O)[O-])cc1 (centres undefined),0.431%,–
O=C(CCNC(=O)c1ccc(Br)cc1)NCCCc1ccccc1,24.9%,–
CCOc1ccc(NC(=O)CN(C)C(=O)CSc2ccccc2)cc1OCC,-2.17%,–
COc1ccc(-c2cc3ncccc3cn2)cc1,-19.5%,–
O=C(CSC1=NS(=O)(=O)c2cc(F)ccc2N1)Nc1ccccc1F,0.897%,–
O=C(NNC(=O)C1CCN(c2ncccn2)CC1)c1ccccc1,10.3%,–
Cc1c(C(=O)OCC(=O)N(CCC#N)c2ccccc2)oc2c1ccc1ccccc12,–,8.91 µM (active)
